LYPLA2 inh – LYPLA2 (human) inhibition in PME1 counter-screen | O95372 | recombinant LYPLA2, FP-Rh probe fluorescence polarization | inhibition, % at 5.9 µM | 320,000 compounds, 0.38% hits | AID 2177;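 active means inhibition above the screen-wide mean plus 3 SD, limit set per campaign, cut at about 26% in these data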
Fam108B counter – Fam108B inhibition, counter-screen for RBBP9 inhibitors. recombinant Fam108B, FP-Rh probe fluorescence polarization. inhibition, % at 9.51 µM. 300,000 compounds, 0.33% hits. AID 1947;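 active means inhibition above the screen mean inhibition plus 3 SD, computed separately per campaign, cut at about 18% in these data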;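 further: inhibitors lower polarization as less probe binds the enzyme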
PREPL inhibitor – inhibits the human prolyl oligopeptidase-like enzyme; 320,000 compounds, 0.68% hits; recombinant PREPL, fluorescence polarization activity-based probe; inhibition, % at 5.96 µM; in the data active means inhibition above about 43%
PME-1 primary – PME-1 (human) inhibition | inhibition, % at 5.9 µM | AID 2130 | 320,000 compounds, 0.53% hits | recombinant PME-1, FP-Rh probe fluorescence polarization | Q9Y570;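 active means inhibition above the campaign mean of all compounds plus 3 SD, cut at about 26% in these data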;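 further: competitive labeling of PME-1 active site by serine hydrolase directed probe; inhibitors block probe labeling so polarization falls and inhibition rises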
Target sequence (Q9Y570 whole entry, looked up): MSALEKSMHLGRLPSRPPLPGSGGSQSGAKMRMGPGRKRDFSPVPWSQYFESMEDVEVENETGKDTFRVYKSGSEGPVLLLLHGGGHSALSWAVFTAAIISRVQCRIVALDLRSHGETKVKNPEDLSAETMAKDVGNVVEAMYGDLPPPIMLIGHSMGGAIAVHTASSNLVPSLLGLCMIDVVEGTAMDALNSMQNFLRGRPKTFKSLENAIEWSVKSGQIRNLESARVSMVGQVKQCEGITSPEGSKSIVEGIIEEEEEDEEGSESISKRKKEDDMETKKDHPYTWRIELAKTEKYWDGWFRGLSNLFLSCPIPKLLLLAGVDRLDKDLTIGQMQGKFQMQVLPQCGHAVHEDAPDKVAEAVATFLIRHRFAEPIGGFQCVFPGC
LYPLA1 counter – LYPLA1 (human) inhibition in PME1 counter-screen; O75608; recombinant LYPLA1, FP-Rh probe fluorescence polarization; inhibition, % at 5.9 µM; 320,000 compounds, 0.16% hits; AID 2174;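 active means inhibition above the mean of all tested compounds plus 3 SD, set per campaign, cut at about 14% in these data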;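 further: inhibitors block serine hydrolase probe labeling of LYPLA1 so polarization falls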
Target sequence (O75608 whole entry, looked up): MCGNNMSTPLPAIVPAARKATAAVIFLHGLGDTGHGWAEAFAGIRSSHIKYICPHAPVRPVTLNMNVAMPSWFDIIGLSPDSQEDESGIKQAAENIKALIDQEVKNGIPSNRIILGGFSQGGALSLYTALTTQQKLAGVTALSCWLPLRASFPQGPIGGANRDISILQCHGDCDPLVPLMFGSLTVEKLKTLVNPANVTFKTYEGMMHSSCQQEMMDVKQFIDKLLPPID
LYPLA2 conf – counter-screen for PME1 inhibitors: confirmation of human LYPLA2 inhibitors | inhibition, % at 5.9 µM | AID 2232 | recombinant LYPLA2, FP-Rh probe fluorescence polarization | 1,100 compounds, 72% hits | shares compounds with LYPLA2 inh;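 active means mean inhibition across replicates above the hit cutoff set in the primary screen, cut at about 26% in these data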;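 further: blocked labeling of the enzyme by serine hydrolase FP-Rh probe lowers polarization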
LYPLA2 ABPP – inhibitors of human LYPLA2 | shares compounds with LYPLA2 inh | rhLYPLA2 in mouse brain proteome, gel ABPP FP-Rh | inhibition, % at 20 µM | 150 compounds, 30% hits | AID 652029;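 active means inhibition of LYPLA2 enzyme probe labeling above about 50%, limit read from the data; inactive means inhibition below that limit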;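 further: loss of FP-Rh probe labeling of the LYPLA2 gel band measured as band density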
A number is an active result. Only some compounds are listed: those with a hit (about 1.3% of all), similar ones and a draw of the others.

Screening C#CCOCCOCCOCCNc1nc(N2CCN(C(=O)[C@H](Cc3cc4ccccc4[nH]3)n3cc(C(N)CC(C)C)nn3)CC2)nc(N2CCN(C(=O)[C@H](CCC(=O)O)n3cc(C(N)[C@H](C)CC)nn3)CC2)n1 (some centres not stated) returned LYPLA2 inh inactive, Fam108B counter inactive, PREPL inhibitor inactive, PME-1 primary inactive and LYPLA1 counter inactive.
For O=C(Nc1ccc(Oc2c(F)c(F)c(F)c(F)c2F)cc1)OC1CCN2Cc3ccccc3N=C12 (configuration not stated) the results were LYPLA2 inh inactive, Fam108B counter inactive, PREPL inhibitor inactive, PME-1 primary inactive and LYPLA1 counter inactive.
Screening O=C(Nc1ccn(C2CC(OC(=O)c3ccccc3)C(CO)O2)c(=O)n1)c1ccccc1 (configuration not stated) returned LYPLA2 inh 26, Fam108B counter inactive, PREPL inhibitor inactive, PME-1 primary inactive, LYPLA1 counter inactive and LYPLA2 conf inactive.
Screening O=C(NCc1cccs1)C1CCC(CNS(=O)(=O)c2cccc3nsnc23)CC1 (configuration not stated) returned LYPLA2 inh inactive, Fam108B counter inactive, PREPL inhibitor inactive, PME-1 primary inactive and LYPLA1 counter inactive.
`Cc1cc2c(NC(=O)Nc3ccc(F)cc3)cccc2nn1` gave LYPLA2 inh 44.1, Fam108B counter inactive, PREPL inhibitor inactive, PME-1 primary inactive, LYPLA1 counter inactive, LYPLA2 conf 54.0 and LYPLA2 ABPP inactive.
Screening COc1ccc(N2CCN(C(=O)c3cccc(NC(=O)c4ccco4)c3)CC2)cc1 returned LYPLA2 inh inactive, Fam108B counter inactive, PREPL inhibitor inactive, PME-1 primary inactive and LYPLA1 counter inactive.
`Cc1ccc(Oc2ccc3c(c2)C(=O)N(c2ccc(S(=O)(=O)Nc4nccs4)cc2)C3=O)cc1` gave LYPLA2 inh 63, Fam108B counter inactive, PREPL inhibitor inactive, PME-1 primary inactive, LYPLA1 counter inactive, LYPLA2 conf 54 and LYPLA2 ABPP 53.
`COc1cccc(C(=O)NCC2CCN(c3ccc(S(=O)(=O)N4CCOCC4)cc3)CC2)c1` gave LYPLA2 inh 29.3, Fam108B counter inactive, PREPL inhibitor inactive, PME-1 primary inactive, LYPLA1 counter inactive and LYPLA2 conf inactive.
Screening C#CCOCCOCCOCCNc1nc(N2CCN(C(=O)[C@H](CCC(=O)O)n3cc(C(N)Cc4ccc(O)cc4)nn3)CC2)nc(N2CCN(C(=O)[C@H](Cc3cc4ccccc4[nH]3)n3cc(C(N)[C@H](C)CC)nn3)CC2)n1 (some centres not stated) returned LYPLA2 inh inactive, Fam108B counter inactive, PREPL inhibitor inactive, PME-1 primary inactive and LYPLA1 counter inactive.
Screening COc1cc(NC(=O)c2cccc(F)c2)ccc1NC(=O)c1cc2ccccc2o1 returned LYPLA2 inh inactive, Fam108B counter inactive, PREPL inhibitor inactive, PME-1 primary inactive and LYPLA1 counter inactive.
`COc1ccc(N2CCN(C3CC(=O)N(Cc4ccccc4)C3=O)CC2)cc1` (configuration not stated) gave LYPLA2 inh inactive, Fam108B counter inactive, PREPL inhibitor inactive, PME-1 primary inactive and LYPLA1 counter inactive.
COc1cccc(N2CCN(C(=O)C3CCN(S(=O)(=O)c4ccc5c(c4)CC(C)N5C(C)=O)CC3)CC2)c1 (configuration not stated) was read as LYPLA2 inh 40, Fam108B counter inactive, PREPL inhibitor inactive, PME-1 primary inactive, LYPLA1 counter inactive and LYPLA2 conf 49.
For CC1CC1C(=O)OCC(=O)N(C)CC(=O)Nc1ccc(F)cc1 (configuration not stated) the results were PREPL inhibitor inactive.
CN(CC(=O)O/N=C(\N)c1ccc([N+](=O)[O-])cc1)S(=O)(=O)c1ccc2ccccc2c1 was read as LYPLA2 inh 59, Fam108B counter inactive, PREPL inhibitor inactive, PME-1 primary inactive, LYPLA1 counter inactive, LYPLA2 conf 63 and LYPLA2 ABPP inactive.
`Nc1cc(=O)[nH]c(SCC(=O)NCCC2=CCCCC2)n1` gave PREPL inhibitor inactive.
For O=C(OCC(=O)N1CCN(Cc2ccccc2)CC1)c1cc(Cl)ccc1[N+](=O)[O-] the results were LYPLA2 inh 39.2, PREPL inhibitor inactive, PME-1 primary inactive, LYPLA1 counter inactive and LYPLA2 conf 39.8.
For NC(=O)c1nc(C(=O)N2CCCCC2)c2ccccc2n1 the results were LYPLA2 inh inactive, PREPL inhibitor inactive, PME-1 primary inactive and LYPLA1 counter inactive.
For O=C(NCCCC1CCCC1)C1CCC(=O)N(Cc2ccc(Cl)cc2)C1 (configuration not stated) the results were LYPLA2 inh 27.5, Fam108B counter inactive, PREPL inhibitor inactive, PME-1 primary inactive, LYPLA1 counter inactive and LYPLA2 conf 33.7.
For CCCC(=O)Nc1ccc(C(=O)COC(=O)C2CC2C)cc1 (configuration not stated) the results were LYPLA2 inh 29, PREPL inhibitor inactive, PME-1 primary inactive, LYPLA1 counter inactive and LYPLA2 conf 28.
For COc1ccc(N2CCN(C(=O)C3CCN(S(=O)(=O)c4ccccc4)CC3)CC2)cc1 the results were LYPLA2 inh 38, Fam108B counter inactive, PREPL inhibitor inactive, PME-1 primary inactive, LYPLA1 counter inactive and LYPLA2 conf 44.
`CC(=O)N1c2ccc(S(=O)(=O)N3CCC(C(=O)N4CCN(c5ccc(Cl)cc5)CC4)CC3)cc2CC1C` (configuration not stated) gave LYPLA2 inh 92, Fam108B counter inactive, PREPL inhibitor inactive, PME-1 primary inactive, LYPLA1 counter inactive, LYPLA2 conf 92 and LYPLA2 ABPP 75.
c1ccc(-c2nc(N3CCOCC3)c3ccccc3n2)nc1 was read as LYPLA2 inh inactive, Fam108B counter inactive, PREPL inhibitor inactive, PME-1 primary inactive and LYPLA1 counter inactive.
O=[N+]([O-])c1cnc(Nc2ccc(Cl)cn2)c([N+](=O)[O-])c1 was read as LYPLA2 inh 29, Fam108B counter inactive, PREPL inhibitor inactive, PME-1 primary inactive, LYPLA1 counter inactive and LYPLA2 conf 32.
O=C(COc1ccc2ccccc2c1)NCC(=O)N/N=C/c1ccco1 was read as LYPLA2 inh 30.0, Fam108B counter inactive, PREPL inhibitor inactive, PME-1 primary inactive, LYPLA1 counter inactive and LYPLA2 conf inactive.
CC(NC(=O)/C(=C/c1ccc2c(c1)OCO2)NC(=O)c1cccc([N+](=O)[O-])c1)C(=O)O (configuration not stated) was read as LYPLA2 inh inactive, Fam108B counter inactive, PREPL inhibitor inactive, PME-1 primary inactive and LYPLA1 counter inactive.
`CCCN(CCC)CCCNC(=O)c1cn(C)c2ccc(S(=O)(=O)N(C)C3CCCCC3)cc2c1=O` gave LYPLA2 inh inactive, Fam108B counter inactive, PREPL inhibitor inactive, PME-1 primary inactive and LYPLA1 counter inactive.
`CN=C1SC(CC(=O)Nc2ccc(F)cc2F)C(=O)N1/N=C(\C)c1cccc(OCC(=O)O)c1` (configuration not stated) gave LYPLA2 inh 25.8, Fam108B counter inactive, PREPL inhibitor inactive, PME-1 primary inactive, LYPLA1 counter inactive and LYPLA2 conf inactive.
Screening Cc1nc(C(=O)NC2CC2)sc1C1(C)CC(c2cccc([N+](=O)[O-])c2)=NO1 (configuration not stated) returned LYPLA2 inh inactive, Fam108B counter inactive, PREPL inhibitor inactive, PME-1 primary inactive and LYPLA1 counter inactive.

Source: PubChem BioAssay
